PubChem BioAssay AID651776 (Vanderbilt Specialized Chemistry Center, 2012)

Target: Muscarinic acetylcholine receptor M5 (Homo sapiens) (UniProt P08912)
Test: M5 positive allosteric modulator fold shift, mechanism study, cell-based, calcium fluorescence (AID 651776)
Conditions: M5-expressing cells, agonist fold-shift, agonist curve fold shift, stronger effect = higher value

Sequence of Muscarinic acetylcholine receptor M5 (Homo sapiens) (P08912 whole entry, looked up): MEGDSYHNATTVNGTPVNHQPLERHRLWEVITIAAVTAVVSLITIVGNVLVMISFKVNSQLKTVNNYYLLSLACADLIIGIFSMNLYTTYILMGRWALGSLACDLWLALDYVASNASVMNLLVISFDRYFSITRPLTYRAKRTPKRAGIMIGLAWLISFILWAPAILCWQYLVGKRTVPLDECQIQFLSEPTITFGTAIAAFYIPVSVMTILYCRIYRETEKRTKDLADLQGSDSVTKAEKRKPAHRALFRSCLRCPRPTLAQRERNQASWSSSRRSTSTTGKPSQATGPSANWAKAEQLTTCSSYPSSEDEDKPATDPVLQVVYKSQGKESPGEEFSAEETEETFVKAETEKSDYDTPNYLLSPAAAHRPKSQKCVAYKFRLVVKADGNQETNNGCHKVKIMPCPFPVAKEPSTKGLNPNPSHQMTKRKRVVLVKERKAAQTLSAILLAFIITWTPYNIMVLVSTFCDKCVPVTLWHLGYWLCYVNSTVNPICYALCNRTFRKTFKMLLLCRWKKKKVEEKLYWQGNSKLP

For O=C1C(=O)N(CCOc2ccccc2)c2ccc(OC(F)(F)F)cc21, which fold shift is on record?
Its fold shift is 19.2.
